Assay [1] has as its target Estrogen receptor (Homo sapiens) (UniProt P03372). The assay can be described thus: NVS_NR_hER: NovaScreen (NVS) Nuclear Receptor Binding Assay for human Estrogen Receptor (ER) (AID 2283348). In a few lines:
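Cell-free radioligand binding with protein extracted from MCF7 cells; scintillation counting 18 hours after dosing. Loss of signal versus DMSO baseline read as displacement; primary single-concentration screen at 25 uM in duplicate, actives retested in concentration series.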

For assay [2] the target is unchanged. The assay is described as follows: OT_ER_ERaERa_1440: Odyssey Thera (OT) 24-hour HEK293T Protein-Complementation Assay for Estrogen Receptor-alpha/-alpha Homodimer (AID 2283349).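 Note: hits raise fluorescence above DMSO for agonists and antagonists alike.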 An outline of the steps: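 Readout is the rise in mean fluorescence from reporter fragment complementation when ERα LBD (aa 310-547) units dimerize in HEK293T cells. Measured 24 h after dosing and analysed as increase over DMSO control.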

Assay [3] has the same target. The assay is described as follows: OT_ER_ERaERa_0480: Odyssey Thera (OT) 8-hour HEK293T Protein-Complementation Assay for Estrogen Receptor-alpha/-alpha Homodimer (AID 2283351).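 Note: rise in fluorescence from reassembled reporter fragments on ERα LBD homodimer in nucleus or whole cell.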 An outline of the steps: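 HEK293T cells stably expressing the human ERα ligand-binding domain (aa 310-547) as a homodimer PCA were dosed with compound for 8 h. Gain of fluorescence intensity versus DMSO vehicle was read by laser scanning cytometry.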

In assay [4] the target is Estrogen receptor (Homo sapiens) + Estrogen receptor beta (Homo sapiens) (UniProt P03372+Q92731). The assay is described as follows: OT_ER_ERaERb_0480: Odyssey Thera (OT) 8-hour HEK293T Protein-Complementation Assay for Estrogen Receptor-alpha/-beta Heterodimer (AID 2283352). An outline of the steps:
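Compound added to HEK293T cells carrying split-reporter-tagged ER-alpha and ER-beta LBDs, incubated 8 hours, then imaged by laser scanning cytometer. Signal rise in nucleus, or nucleus and cytoplasm, over vehicle was fitted in the positive direction.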

In assay [5] the target is Bile acid receptor (Homo sapiens) (UniProt Q96RI1). The assay can be described thus: NVS_NR_hFXR_Antagonist: NovaScreen (NVS) Nuclear Receptor Binding Assay for human Farnesoid X Receptor Antagonism (FXR) (AID 2283350). In a few lines:
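Cell-free TR-FRET ligand-binding read-out on human FXR (NR1H4) in antagonist mode, measured 1 h after dosing. Primary screen in duplicate at 25 uM, actives retested in concentration series; signal loss scored versus DMSO.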

Assay [6] concerns the target Androgen Receptor/SRC-1 Co-activator, AR (gene 367) (UniProt P10275). The assay is described as follows: OT_AR_ARSRC1_0960: Odyssey Thera (OT) 16-hour HEK293T Protein-Complementation Assay for Androgen Receptor/SRC-1 Co-activator (AID 2283353).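 Note: actives raise the signal above DMSO so potency reflects increased AR and SRC-1 complex.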 In a few lines:
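HEK293T cells stably expressing AR and SRC-1 fused to split Venus YFP fragments via (Gly4Ser)2 linkers were dosed for 16 h. Nuclear/cytoplasmic fluorescence ratio at 488 nm, ≥400 cells per image, fitted for gain of signal versus DMSO.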

Assay [7] shares this target. The assay can be described thus: OT_AR_ARSRC1_0480: Odyssey Thera (OT) 8-hour HEK293T Protein-Complementation Assay for Androgen Receptor/SRC-1 Co-activator (AID 2283354).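 Note: hits raise the complementation signal above DMSO so AC50 marks enhancers.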 An outline of the steps: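 HEK293T cells stably expressing AR and SRC-1 fused to split Venus YFP fragments via (Gly4Ser)2 linkers were read 8 h after compound dosing. Complementation was imaged at 488 and 635nm, and nuclear/cytoplasmic fluorescence ratio (488nm) was taken over ≥400 cells; gain-of-signal versus DMSO.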

Assay [8] has as its target rat Mineralocorticoid Receptor (MR), Nr3c2 (gene 25672) (UniProt P22199). The assay is described as follows: NVS_NR_rMR: NovaScreen (NVS) Nuclear Receptor Binding Assay for rat Mineralocorticoid Receptor (MR) (AID 2283355). In a few lines: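 Cell-free radioligand binding to MR in adrenalectomized rat brain supernatant, scintillation counted 24 h after dosing. Loss of signal versus DMSO baseline marks displacement. Primary screen in duplicate at 25 uM; actives retested as concentration series.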

Results filed as inconclusive are left out. Active and inactive are the calls of the source. Rule for the calls: active = hit-call score of the fitted dose curve at least 0.9, where 1 is the maximum; inconclusive = response in the unintended direction; inactive = score below 0.9.

Chain of Bile acid receptor (Homo sapiens) (Q96RI1 whole entry, looked up): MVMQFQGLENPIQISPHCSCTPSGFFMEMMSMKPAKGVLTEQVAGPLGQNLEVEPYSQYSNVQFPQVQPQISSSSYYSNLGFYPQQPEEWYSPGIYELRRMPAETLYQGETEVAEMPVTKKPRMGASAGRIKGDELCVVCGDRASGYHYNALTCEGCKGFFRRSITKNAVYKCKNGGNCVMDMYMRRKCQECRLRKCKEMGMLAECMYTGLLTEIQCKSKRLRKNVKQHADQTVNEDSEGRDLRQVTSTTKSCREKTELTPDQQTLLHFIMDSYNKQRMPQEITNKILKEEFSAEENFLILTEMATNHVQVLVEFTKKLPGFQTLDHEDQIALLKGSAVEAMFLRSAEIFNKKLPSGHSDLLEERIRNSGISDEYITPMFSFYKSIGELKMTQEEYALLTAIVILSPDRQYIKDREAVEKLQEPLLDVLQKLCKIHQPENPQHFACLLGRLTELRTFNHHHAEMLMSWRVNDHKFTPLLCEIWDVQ
Chain of Androgen Receptor/SRC-1 Co-activator, AR (gene 367) (P10275 whole entry, looked up, the tested form may be a part): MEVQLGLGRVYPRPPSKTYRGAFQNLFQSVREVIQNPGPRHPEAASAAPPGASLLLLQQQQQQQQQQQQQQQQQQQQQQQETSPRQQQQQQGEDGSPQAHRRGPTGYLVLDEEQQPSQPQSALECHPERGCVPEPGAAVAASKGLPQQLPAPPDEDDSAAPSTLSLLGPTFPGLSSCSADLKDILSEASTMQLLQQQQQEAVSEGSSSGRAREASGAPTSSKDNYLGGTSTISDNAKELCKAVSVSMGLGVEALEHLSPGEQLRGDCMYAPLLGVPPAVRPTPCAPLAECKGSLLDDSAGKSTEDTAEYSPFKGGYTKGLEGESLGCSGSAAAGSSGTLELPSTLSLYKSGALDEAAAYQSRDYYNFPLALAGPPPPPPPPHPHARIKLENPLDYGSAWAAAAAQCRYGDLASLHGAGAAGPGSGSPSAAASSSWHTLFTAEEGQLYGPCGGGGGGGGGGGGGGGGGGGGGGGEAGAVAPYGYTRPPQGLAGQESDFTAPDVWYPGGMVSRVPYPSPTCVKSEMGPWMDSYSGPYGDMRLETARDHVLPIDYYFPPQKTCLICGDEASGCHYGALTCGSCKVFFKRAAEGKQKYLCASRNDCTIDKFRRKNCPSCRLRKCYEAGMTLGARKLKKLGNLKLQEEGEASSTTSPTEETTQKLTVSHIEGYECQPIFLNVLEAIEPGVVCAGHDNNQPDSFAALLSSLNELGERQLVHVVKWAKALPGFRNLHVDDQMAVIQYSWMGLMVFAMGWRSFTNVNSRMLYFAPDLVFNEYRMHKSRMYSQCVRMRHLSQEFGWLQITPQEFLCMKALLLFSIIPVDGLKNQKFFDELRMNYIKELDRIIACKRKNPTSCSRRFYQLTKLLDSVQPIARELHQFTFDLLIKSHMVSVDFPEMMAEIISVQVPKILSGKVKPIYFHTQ
Chain of Estrogen receptor (Homo sapiens) + Estrogen receptor beta (Homo sapiens) (P03372 whole entry, looked up): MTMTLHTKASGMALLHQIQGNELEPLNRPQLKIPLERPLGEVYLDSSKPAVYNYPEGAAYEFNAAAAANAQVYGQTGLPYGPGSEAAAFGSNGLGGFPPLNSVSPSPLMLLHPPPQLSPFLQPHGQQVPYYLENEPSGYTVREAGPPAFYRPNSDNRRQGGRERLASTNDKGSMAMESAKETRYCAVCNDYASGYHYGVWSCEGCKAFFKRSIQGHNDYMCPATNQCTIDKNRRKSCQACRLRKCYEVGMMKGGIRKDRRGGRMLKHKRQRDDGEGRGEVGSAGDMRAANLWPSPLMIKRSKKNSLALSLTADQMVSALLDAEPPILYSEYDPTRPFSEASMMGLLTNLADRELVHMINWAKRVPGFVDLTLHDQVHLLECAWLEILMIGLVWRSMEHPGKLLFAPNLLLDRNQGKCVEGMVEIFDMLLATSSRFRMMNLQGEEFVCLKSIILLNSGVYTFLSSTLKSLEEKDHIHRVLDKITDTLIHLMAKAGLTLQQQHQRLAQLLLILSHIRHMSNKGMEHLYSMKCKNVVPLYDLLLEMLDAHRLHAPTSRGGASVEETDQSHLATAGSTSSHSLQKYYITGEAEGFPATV
Chain of Estrogen receptor (Homo sapiens) + Estrogen receptor beta (Homo sapiens) (Q92731 whole entry, looked up): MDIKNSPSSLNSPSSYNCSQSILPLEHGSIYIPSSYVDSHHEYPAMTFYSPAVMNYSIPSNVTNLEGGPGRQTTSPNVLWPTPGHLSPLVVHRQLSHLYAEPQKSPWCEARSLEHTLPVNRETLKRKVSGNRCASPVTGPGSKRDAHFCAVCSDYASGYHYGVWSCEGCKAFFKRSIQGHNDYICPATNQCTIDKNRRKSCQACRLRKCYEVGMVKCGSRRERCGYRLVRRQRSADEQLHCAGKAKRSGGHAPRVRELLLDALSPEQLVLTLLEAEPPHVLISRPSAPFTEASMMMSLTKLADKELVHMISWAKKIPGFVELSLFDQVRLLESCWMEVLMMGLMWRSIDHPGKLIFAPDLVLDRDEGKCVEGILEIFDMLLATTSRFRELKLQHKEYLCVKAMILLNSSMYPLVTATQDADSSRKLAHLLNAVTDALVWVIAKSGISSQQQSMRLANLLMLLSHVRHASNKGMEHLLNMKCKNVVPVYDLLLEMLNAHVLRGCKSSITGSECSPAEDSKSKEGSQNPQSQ
Chain of Estrogen receptor (Homo sapiens) (P03372 whole entry, looked up): as the sequence (P03372 whole entry, looked up) above
Chain of rat Mineralocorticoid Receptor (MR), Nr3c2 (gene 25672) (P22199 whole entry, looked up): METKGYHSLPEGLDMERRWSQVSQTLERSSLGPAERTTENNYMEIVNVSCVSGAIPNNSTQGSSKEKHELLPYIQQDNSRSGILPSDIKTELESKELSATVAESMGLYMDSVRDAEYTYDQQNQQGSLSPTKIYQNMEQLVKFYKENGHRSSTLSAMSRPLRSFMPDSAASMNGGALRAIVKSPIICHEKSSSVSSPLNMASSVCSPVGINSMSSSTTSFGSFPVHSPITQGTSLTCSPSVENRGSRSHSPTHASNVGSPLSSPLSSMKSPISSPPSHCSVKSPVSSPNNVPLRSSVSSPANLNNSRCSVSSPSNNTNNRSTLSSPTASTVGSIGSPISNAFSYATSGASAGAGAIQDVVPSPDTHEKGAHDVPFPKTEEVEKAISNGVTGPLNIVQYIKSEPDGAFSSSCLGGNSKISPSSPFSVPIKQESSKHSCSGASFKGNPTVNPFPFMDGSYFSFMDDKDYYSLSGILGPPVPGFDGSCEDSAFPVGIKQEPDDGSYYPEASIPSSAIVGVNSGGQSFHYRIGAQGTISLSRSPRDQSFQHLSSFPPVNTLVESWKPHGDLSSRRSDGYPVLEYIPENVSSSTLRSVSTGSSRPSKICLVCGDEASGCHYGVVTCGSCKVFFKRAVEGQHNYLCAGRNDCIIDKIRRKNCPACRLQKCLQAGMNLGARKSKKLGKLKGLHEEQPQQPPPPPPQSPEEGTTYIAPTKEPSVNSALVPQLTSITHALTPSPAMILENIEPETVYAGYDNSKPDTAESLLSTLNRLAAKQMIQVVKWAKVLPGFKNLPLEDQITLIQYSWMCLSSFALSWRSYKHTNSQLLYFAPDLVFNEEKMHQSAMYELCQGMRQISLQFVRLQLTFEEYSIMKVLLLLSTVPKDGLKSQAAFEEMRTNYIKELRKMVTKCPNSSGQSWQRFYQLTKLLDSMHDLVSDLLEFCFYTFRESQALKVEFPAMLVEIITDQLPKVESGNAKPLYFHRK

On to `O=C(O)Cc1cc(I)c(Oc2cc(I)c(O)c(I)c2)c(I)c1`, for which the call in assay [1], in assay [2], in assay [3] and in assay [4] was inactive.

Regarding `OCCC(F)(F)C(F)(F)C(F)(F)C(F)(F)C(F)(F)C(F)(F)F`, the call in assay [2], in assay [3] and in assay [4] was inactive.

For the molecule `CCCCC(CC)COC(=O)CCCCC(=O)OCC(CC)CCCC` (stereo not drawn), the call in assay [2], in assay [5], in assay [3] and in assay [4] was inactive.

Regarding `N#C[C@@H]1CC(F)(F)CN1C(=O)CNC1CC2CCC(C1)N2c1ncccn1` (stereo partly drawn), the molecule was called inactive in assay [2], in assay [3], in assay [4], in assay [6] and in assay [7].

`O=[N+]([O-])c1ccc(O)cc1`: the molecule was classed as inactive in assay [1], in assay [2] and in assay [3].

As to `CCCCCCCCC(=O)O`, the molecule was called inactive in assay [2], in assay [3] and in assay [4].

In the case of `CCCCOCCO`, the molecule was classed as inactive in assay [2] and in assay [3].

With `CC(=O)CC(C)(C)O`, the result in assay [2], in assay [3], in assay [4], in assay [6] and in assay [7] was inactive.

Turning to `CCOC(=O)CC(O)(CC(=O)OCC)C(=O)OCC`, the call in assay [2], in assay [3] and in assay [4] was inactive.

For the molecule `COCC(C)O` (stereo not drawn), the AC50 – broadly, the midpoint of the concentration-response curve, whichever way the signal moves – in assay [1] is 1.82 µM (active). In addition, the outcome in assay [2], in assay [3] and in assay [8] was inactive.

On to `CN1CCC[C@H]1c1cccnc1`, for which the call in assay [2], in assay [3] and in assay [4] was inactive.

On to `CC(C)(C)c1ccc(O)c(C(C)(C)C)c1`, for which the outcome in assay [2] and in assay [3] was inactive.

Take `CCc1nn(C2CCCCC2)c2cc(C3(C#N)CCC(C(=O)O)CC3)ccc12` (stereo not drawn): the call in assay [1], in assay [2], in assay [3] and in assay [4] was inactive.

In the case of `CC(C)CCCCCCOC(=O)CCCCC(=O)OCCCCCCC(C)C`, the call in assay [2], in assay [5] and in assay [3] was inactive.

Turning to `CC(C)(C)c1cccc(C(C)(C)C)c1O`, the molecule was called inactive in assay [2] and in assay [3].

With `C=C(C)C(=O)OCCC(F)(F)C(F)(F)C(F)(F)C(F)(F)C(F)(F)C(F)(F)F`, the result in assay [2], in assay [3] and in assay [4] was inactive.

Turning to `c1ccc2c(c1)ccc1ccccc12`, the outcome in assay [2], in assay [3], in assay [6] and in assay [7] was inactive.

As for `CN1CCN(c2ccccc2/C=C2\SCCN(c3ccc(Cl)c(Cl)c3)C2=O)CC1`, the outcome in assay [2], in assay [5] and in assay [3] was inactive.

Consider `CCc1ccc(CCOc2ccc(CC3SC(=O)NC3=O)cc2)nc1` (stereo not drawn), for which the half-maximal activity concentration (AC50) in assay [2] was 75.1 µM (active); in assay [3], 76.7 µM (active). In assay [4], the outcome was inactive.

With `CC(O)CO` (stereo not drawn), the molecule was called inactive in assay [2], in assay [5] and in assay [3].

Consider `CCCCCCC(=O)O`, for which the molecule was called inactive in assay [2] and in assay [3].

As to `CC(O)C(=O)O` (stereo not drawn), the outcome in assay [2] and in assay [3] was inactive.

As to `CCCCCCCCOC(=O)CCCCCCCCC(=O)OCCCCCCCC`, the result in assay [2], in assay [3] and in assay [4] was inactive.
